An excerpt weighted towards active compounds, which were near 11% of everything screened.
HP1b chromo inh – HP1-beta chromodomain-methylated histone interaction inhibition; P83916; AlphaScreen HP1-beta / biotin-H3K9me3 peptide binding; Potency, µM (doses to about 114 µM), for inactives: top-dose activity change, negative = inhibition, hits mostly inhibitors; 390,000 tested, 0.56% active; further: nearly all actives have a fitted effect of over 70% in size
Target sequence (P83916 whole entry, looked up): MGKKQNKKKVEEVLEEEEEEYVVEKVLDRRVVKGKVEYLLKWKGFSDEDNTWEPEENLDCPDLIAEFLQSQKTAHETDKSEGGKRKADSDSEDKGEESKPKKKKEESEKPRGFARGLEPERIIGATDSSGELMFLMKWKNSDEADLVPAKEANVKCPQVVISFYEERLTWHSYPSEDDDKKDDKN
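AlphaScreen: HP1-beta (50 nM) preformed 30 min with biotin-H3(1-18)K9me3 peptide (50 nM) in PBS pH 7.4, 0.01% Tween-20. Compound added for 30 min at RT, then streptavidin donor/nickel chelate acceptor beads (10 ug/mL) for 30 min.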
BAZ2B block – BAZ2B (human) inhibition; Q9UIF8; AlphaScreen BAZ2B-H3K14Ac peptide displacement; Potency, µM (top dose mostly 114 µM), for the others: at the highest dose activity change, negative = inhibition, usual class: inhibitors; 360,000 tested, 4.4% active; further: on the % scale 0 is the no-effect control and ±100 the full control effect; nearly all actives have a fitted effect of over 60% in size
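Inhibition is scored as reduced AlphaScreen emission. The BAZ2B/b-H3(5-23)K14Ac complex (50 nM each) in PBS pH 7.4, 0.01% Tween-20 meets compound (up to 110 uM) for 30 min at RT before bead addition.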
PLK1 PBD inh – blocks phosphopeptide binding to human PLK1 polo-box domain. AID 720504. P53350. 360,000 tested, 2.8% active. Potency, µM, for the others: max response, negative = inhibition, usual class: inhibitors. Plk1 PBD binding of FITC phosphopeptide, fluorescence polarization; further: series mostly up to about 57 µM; on the % scale 0 is the no-effect control and ±100 the full control effect; nearly all actives have a fitted effect of over 65% in size
G9a block – G9a (human) methyltransferase inhibition; Q96KQ7; Potency, µM (titrated, usually from 102 µM), without a hit: at the top dose activity, negative = inhibition, actives largely listed as inhibitors; G9a H3K9 monomethylation, AlphaScreen, 2 h; 350,000 tested, 8.8% active; further: on the % scale 0 is the no-effect control and ±100 the full control effect; nearly all actives have a fitted effect of over 75% in size
Target sequence (Q96KQ7 913-1193 limits assumed): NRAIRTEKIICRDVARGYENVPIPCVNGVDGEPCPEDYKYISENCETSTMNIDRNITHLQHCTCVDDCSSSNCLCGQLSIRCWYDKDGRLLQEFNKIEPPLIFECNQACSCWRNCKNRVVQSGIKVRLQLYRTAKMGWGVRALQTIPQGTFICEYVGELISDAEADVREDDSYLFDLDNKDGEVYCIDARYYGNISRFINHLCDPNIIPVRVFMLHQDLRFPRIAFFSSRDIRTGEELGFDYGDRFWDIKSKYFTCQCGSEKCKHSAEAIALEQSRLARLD
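Quantitative HTS format: methyltransferase activity on a biotin-tagged H3K9 peptide is measured by AlphaScreen, using a rabbit anti-monomethyl-H3K9 antibody with streptavidin donor and anti-IgG acceptor beads. Final levels are 20 nM enzyme, 500 nM peptide, 20 uM SAM; 2 h RT.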
JMJD2A Tudor inh – blocks the human JMJD2A Tudor domain; AID 504339; Potency, µM (doses to about 114 µM), without a hit: top-dose activity change, negative = inhibition, usual class: inhibitors; AlphaScreen JMJD2A-Tudor / H3K4me3 peptide binding; 390,000 tested, 4.4% active; O75164; further: on the % scale 0 is the no-effect control and ±100 the full control effect; nearly all actives have a fitted effect of over 50% in size
VDR inh – inhibitors of human vitamin D receptor; P11473; VDR-SRC2-3 peptide fluorescence polarization, 2 h; Potency, µM, for inactives: max response, negative = inhibition, hits mostly inhibitors; 400,000 tested, 0.93% active; AID 504847; further: on the % scale 0 is the no-effect control and ±100 the full control effect
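FP read-out; VDR + SRC2-3 coactivator peptide; 23 nl compound by pintool; 2 h RT incubation; reagents held at 4 deg C, protected from light.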
TbPYK confirm – Trypanosoma brucei pyruvate kinase inhibition, cherry-pick confirmation | shares compounds with PLK1 PBD inh | recombinant TbPYK, Kinase-Glo ATP luminescence | Potency, µM (titrated, usually from 76.9 µM), inactives show at the highest dose activity change, negative = inhibition, usual class: inhibitors | 890 tested, 67% active | AID 720569; further: on the % scale 0 is the no-effect control and ±100 the full control effect; nearly all actives have a fitted effect of over 70% in size
TbPYK orthogonal – TbPYK inhibition, orthogonal confirmation. recombinant TbPYK, ADP-Glo luminescence, 60 min. 890 tested, 62% active. AID 720584. shares compounds with PLK1 PBD inh. Potency, µM (doses to about 76.9 µM), inactives show at the highest dose activity change, negative = inhibition, actives largely listed as inhibitors; further: on the % scale 0 is the no-effect control and ±100 the full control effect; nearly all actives have a fitted effect of over 75% in size
Starred values were filed as active, the others as inactive; u = inconclusive; x = not tested or not shown; [ ] = another dose, or the depositor's remark. The call rests on the fitted dose curve; in most records, active means well fitted curve in the direction sought with a large enough effect; inconclusive means small, poorly fitted or top-dose-only effect, or another doubt; inactive means no such curve, though single readings can be large; an effect the other way counts as inactive or inconclusive. Potency means the concentration at half of the fitted maximal effect.

SMILES	HP1b chromo inh	BAZ2B block	PLK1 PBD inh	G9a block	JMJD2A Tudor inh	VDR inh	TbPYK confirm	TbPYK orthogonal
Clc1ccc(-c2nnnn2-c2ccc(Cl)cc2)cc1	55%	10%	-7%	-2%	24%	8%	x	x
CCOC(=O)N1CCN(C(=O)CCC(=O)c2ccc(OCC)cc2)CC1	-1%	-16%	-3%	-6%	-1%	1%	x	x
O=C(NCc1ccco1)c1cc2ccc(O)cc2oc1=O	2%	56µM*	-13%	-26%[59 µM]	-26%	-5%	20µM*	3%
CCCN(CCC)CCCNC(=O)c1cc2c(=O)oc3ccc(C)cc3c2s1	17%	-14%	x	-2%[59 µM]	-18%	2%	x	x
COc1cc(N=c2ssnc2Cl)cc(OC)c1	-80%	45µM*	1.7µM*	u	28µM*	20µM*	4µM*	5µM*
Clc1nssc1=Nc1ccc(Br)cc1	32µM*	22µM*	2.1µM*	3.2µM*	25µM*	35µM*	8.9µM*	11µM*
N#Cc1cccc(N=c2ssnc2Cl)c1	u	28µM*	1.7µM*	0.89µM*	13µM*	u	8.9µM*	7.1µM*
CCn1c2cc(C)sc2c2cnn(Cc3ccccc3F)c(=O)c21	x	x	x	x	14%	x	x	x
CC1(C)Cc2c(sc(NC(=O)C(=O)N3CCCCC3)c2C(=O)O)CO1	50%	-14%	-10%	x	16%	u	x	x
COc1cccc(C(c2sc3nc(C)nn3c2O)N2CCc3ccccc3C2)c1 (stereo not drawn)	50µM*	-1%	u	4µM*	20µM*	-22%	20µM*	25µM*
Clc1nssc1=Nc1nncs1	u	50µM*	2.4µM*	0%[0.501 µM]	22µM*	5.6µM*	2µM*	5µM*
COc1ccccc1Cc1c(-c2ccco2)nc2c(C)cc(Br)cn12	x	x	12µM*	x	x	x	-14%	-26%
O=C(Nc1ccccc1)Nc1nnc([C@H]2C[C@H](O)[C@@H](CO)O2)s1	x	x	-3%	x	x	x	x	x
CC12CCC(C(=O)N3CCCc4ccccc43)(OC1=O)C2(C)C (stereo not drawn)	23%	13%	-6%	-12%[59 µM]	-6%	-10%	x	x
Cc1ccc(N)c(Cl)c1	x	x	x	x	x	7%	x	x
O=C(c1ccccc1)N1CCN(C(=S)NCc2ccco2)CC1	9%	x	-11%	-24%	-1%	-3%	x	x
CCOC(=O)C1CCN(C(c2ccccc2)c2c(O)cc(C)n(Cc3ccco3)c2=O)CC1 (stereo not drawn)	40%[57 µM]	-19%	x	-49%[59 µM]	-11%	11%	x	x
O=C(O)/C=C/c1ccc(O)cc1	38%	x	-9%	x	-14%	-14%	x	x
O=C(O)C(Cc1ccccc1)N1C(=O)C=CC1=O (stereo not drawn)	x	x	6.7µM*	x	x	x	18µM*	32µM*
Fc1ccc(C[n+]2csc3ccccc32)cc1	15%	56µM*	12µM*	u	u	40µM*	7.9µM*	13µM*
C=CCn1c(N)c(C(=O)N2CCOCC2)sc1=S	-27%	-17%	u	u	-21%	-6%	x	x
O=C1c2ccccc2NC(c2ccccc2O)N1Cc1ccccc1 (stereo not drawn)	x	x	x	x	-22%	x	x	x
NC(=O)c1ccc(N2CCN(c3ccc(O)cc3)CC2)c([N+](=O)[O-])c1	79µM*	u	-5%	u	25µM*	-11%	14µM*	u
NS(=O)(=O)Oc1ccccc1	17%	-6%	-11%	x	-24%	-9%	x	x
c1ccc(-c2nc(-c3ccco3)cs2)nc1	-26%	6%	u	u	-36%	u	-26%	-20%
SMILES	HP1b chromo inh	BAZ2B block	PLK1 PBD inh	G9a block	JMJD2A Tudor inh	VDR inh	TbPYK confirm	TbPYK orthogonal
CCOC(=O)N1CCC(Nc2ccc(N3C(=O)C4CCCCC4C3=O)cc2[N+](=O)[O-])CC1 (stereo not drawn)	9%	u	-9%	u	u	-1%	x	x
Oc1cccc(C2c3[nH]c4ccccc4c3CCN2Cc2ccoc2)c1 (stereo not drawn)	-16%	u	-13%	-39%	u	-18%	x	x
COc1ccc(Cc2c(-c3ccco3)nc3ccc(Br)cn23)c(C)c1	x	x	24µM*	x	x	x	u	u
CCc1ccc2oc(C(=O)Nc3nc(-c4ccc(F)cc4)ns3)c(C)c2c1	49%	-6%	x	-21%[59 µM]	-16%	7%	x	x
Cc1noc(/C=C/c2ccccc2F)c1S(=O)(=O)N1CCC(C(=O)N2CCOc3ccccc32)CC1	11%[57 µM]	-2%	x	4%[59 µM]	-19%	2%	x	x
CC1COCC(C)N1C1=C(Cl)C(=O)c2ccccc2C1=O (stereo not drawn)	13µM*	x	13µM*	x	3.2µM*	u	u	u
Cc1onc(C(=O)Nc2sc3c(c2C(N)=O)CCCC3)c1[N+](=O)[O-]	u	u	11µM*	x	u	79µM*	16µM*	18µM*
Cc1[nH]cnc1C(=O)N/N=C/c1c(Cl)cccc1Cl	4%	u	1%	1%[12.7 µM]	-27%	-16%	20µM*	12%
CCOC(=O)c1sc(N/N=C/c2ccccc2)nc1C	-36%[57 µM]	-6%	8.4µM*	2µM*	u	45µM*	14µM*	28µM*
O=c1[nH]c(=O)n(C2CC(O)C(CO)O2)cc1Br (stereo not drawn)	-12%	x	-1%	x	79µM*	6%	13µM*	28µM*
COc1ccc(-c2noc(CN3CCC(Cc4ccccc4)CC3)n2)cc1	51%	17%	-4%	17%	2%	7%	x	x
O=C(Nc1ccc(Nc2ccccc2)cc1)c1ccc(Cl)cc1Cl	-13%	x	-1%	x	u	-2%	x	x
CCCn1c(SCC(=O)c2cc(OC)ccc2OC)nnc1C(C)C	27%	14%	u	50µM*	79µM*	-16%	16µM*	16µM*
Oc1[nH]c2ccc(Br)cc2c1N=NC(=S)N1CCOCC1	-37%	45µM*	-18%	3.5µM*	18µM*	-8%	0.32µM*	0.45µM*
COc1c(Br)cc(/C=N/n2c(-c3ccccc3)n[nH]c2=S)c(O)c1Br	-16%	-9%	u	x	u	-20%	x	x
Cc1nc(C)c(C(=O)N2CCCC(C(=O)c3ccc(Cl)cc3C)C2)s1 (stereo not drawn)	55%	-5%	1%	16%	-6%	7%	x	x
O=C(c1ccccc1)c1cc2ccc(O)cc2oc1=O	16%	11%	-8%	-37%[59 µM]	-7%	-9%	u	9%
